Measured potencies and affinities stand elsewhere. Activity calls are given as the source filed them.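 How the source made its calls: active means every repeat run showing a signal drop whose fitted half-maximal concentration is at most twice the top tested concentration; inconclusive means repeat runs disagree, or flat partial drop, or poor fit; inactive means the rest.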
Assay: general mammalian cell viability loss – activator set, cherry-pick, cytotoxicity control for miR-122 modulator project, dose response (AID 720690)
Details: HEK293T viability, CellTiter-Glo luminescence, 48 h; series mostly up to 26 µM

Row | SMILES | outcome
1 | O=C(c1ccco1)c1cn(Cc2ccccc2Cl)c2ccccc12 | inactive
2 | O=C1NC(=O)N(CCC2=CCCCC2)C(=O)/C1=C\c1cccs1 | inactive
3 | COc1ccc(C2SCC(=O)Nc3c2c(=O)[nH]n3C2CCCCCC2)cc1 (centres undefined) | inactive
4 | COc1ccc2c(c1)c(CCN)c(C)n2Cc1ccccc1 | inactive

— PubChem BioAssay AID720690 (Broad Institute, 2013)
